Assay results from PubChem BioAssay (Tox21).
Results filed as inconclusive are left out. Calls of active or inactive are those of the source. Unless noted, the call rests on the fitted dose curve; in most records, active means well fitted curve in the direction sought with a large enough effect in the repeat runs; inconclusive means weak or mixed curves; inactive means no such curve, though single readings can be large; an effect the other way counts as inactive or inconclusive.

What was measured:
[1] = qHTS assay to identify small molecule antagonists of the estrogen related receptor signaling pathway with the pleiotropic PPARgamma coactivator (PGC) from Tox21 10K library - cell viability counter screen (AID 1224840; active means well fitted cell-killing curve with a large enough effect in the repeat runs, not every such curve was filed as active; further: nearly all actives have a fitted effect of over 40% in size)
Summary of the method: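 Following seeding of 2,000 PGC/ERR cells/well and 6 hours' incubation, test compounds were delivered in DMSO. The plates then sat 17.5 hours at 37 C before a fluorogenic live-cell protease reagent (CellTiter-Fluor) was read after 30 min.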

[2] = target: Thyrotropin receptor (Homo sapiens) (UniProt P16473); assay: qHTS assay to identify small molecule agonists of the thyroid stimulating hormone receptor (TSHR) signaling pathway (AID 1224843; calls by dose curve; further: nearly all actives have a fitted effect of over 45% in size)
Summary of the method: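 TSHR-HEK293 cells in agonist mode, 30 min room-temperature step, then cAMP measured by competitive HTRF (cAMP-d2 with anti-cAMP cryptate) after 1 h at room temperature. Tested at 15 concentrations in triplicate.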

[3] = qHTS assay to identify small molecule agonists of the hypoxia (HIF-1) signaling pathway - cell viability counter screen (AID 1224844; calls by dose curve; further: nearly all actives have a fitted effect of over 50% in size)
Summary of the method: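 Cells (HRE-bla ME-180, 2,000 per well) sat 5 hrs at 37C, got compound for 17 hrs, were read for CCF4-AM FRET, and were finally lysed with CellTiter-Glo for a 30 min room-temperature luminescence read.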

[4] = qHTS assay to identify small molecule agonists of H2AX (AID 1224845; active means well fitted activation curve with a large enough effect in the signal ratio in the repeat runs, not every such curve was filed as active; the % refers to the signal ratio)
Summary of the method: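 Wild-type CHO-K1 cells, plated overnight, exposed 3hr at 37C to 15 concentrations (0.76% DMSO final). Lysed, then HTRF anti-pH2AX (S139) cryptate and anti-H2AX-d2 antibodies, 24 hr room temperature; 665/620 nm emission read.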

[5] = qHTS assay to identify small molecule agonists of the hypoxia (HIF-1) signaling pathway (AID 1224846; active means well fitted activation curve with a large enough effect in the signal ratio in the repeat runs, not every such curve was filed as active; the % refers to the signal ratio)
Summary of the method: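 A low-serum medium (0.5% dialyzed FBS) holding 2,000 HRE-bla ME-180 cells per well is preincubated for 5 hrs, dosed with compounds by pintool, and kept a further 17 hrs at 37C, 5% CO2 before CCF4-AM FRET detection of beta-lactamase.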

[6] = qHTS assay to identify small molecule agonists of H2AX - cell viability counter screen (AID 1224847; calls by dose curve; further: top concentration of the series differs between compounds; nearly all actives have a fitted effect of over 30% in size)
Summary of the method: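 Counter-screen for viability: CellTiter-Glo ATP luminescence read after 3 h compound treatment (15-point titration, 0.76% DMSO final) of CHO-K1 cells at 37C, with 30 min room-temperature reagent incubation.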

[7] = qHTS RealTime-Glo MT Cell Viability Assay in HepG2 cells - 24 hour (AID 1224867); further: nearly all actives have a fitted effect of over 50% in size
Summary of the method: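 Luminescence read-out: viable HepG2 cells reduce a prosubstrate to a NanoLuc substrate, giving a signal proportional to live cell number. Reads taken at 0, 8, 16, 24, 32 and 40 h of compound exposure at 37 C.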

[8] = qHTS RealTime-Glo MT Cell Viability Assay in HEK293 cells - 32 hour (AID 1224868); further: top concentration of the series differs between compounds; nearly all actives have a fitted effect of over 50% in size
Summary of the method: (§1)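 Nonlytic real-time viability readout: viable cells convert prosubstrate to NanoLuc substrate, giving luminescence proportional to live cell number. HEK293, 600 cells/well, compound added after 5 h, continuous culture at 37 C.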

[9] = A CellTox Green Cytotoxicity Assay to monitor cytotoxicity in HEK293 cells - 0 hour (AID 1224869); further: nearly all actives have a fitted effect of over 50% in size; further: potency means the concentration at half of the fitted maximal effect
Summary of the method: (§2)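 Fluorescence intensity, read at 0, 8, 16, 24, 32 and 40 h of compound treatment, reflected dye binding to DNA of dead HEK293 cells; compounds (23 nL, DMSO) were added 5 h after plating cells with reagent.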

[10] = qHTS RealTime-Glo MT Cell Viability Assay in HepG2 cells - 40 hour (AID 1224870); further: nearly all actives have a fitted effect of over 50% in size
Summary of the method: (§3)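 HepG2 cells (600/well) mixed with RealTime-Glo MT reagent, settled 5 h at 37 C/5% CO2 before compound addition. Nonlytic NanoLuc luminescence from viable-cell prosubstrate reduction read repeatedly during 40 h treatment at 37 C.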

[11] = qHTS RealTime-Glo MT Cell Viability Assay in HepG2 cells - 8 hour (AID 1224873); further: nearly all actives have a fitted effect of over 55% in size
Summary of the method: as §3

[12] = qHTS RealTime-Glo MT Cell Viability Assay in HEK293 cells - 40 hour (AID 1224874); settings: RealTime-Glo luminescence; max response: hits give low values; further: nearly all actives have a fitted effect of over 50% in size
Summary of the method: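 Viable HEK293 cells reduce a cell-permeant prosubstrate; the product diffuses out and is consumed by NanoLuc in the medium to give light. Compounds went in after a 5 h incubation and plates were read over the treatment course.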

[13] = A CellTox Green Cytotoxicity Assay to monitor cytotoxicity in HEK293 cells - 24 hour (AID 1224875); further: nearly all actives have a fitted effect of over 45% in size; further: potency means the concentration at half of the fitted maximal effect
Summary of the method: as §2

[14] = A CellTox Green Cytotoxicity Assay to monitor cytotoxicity in HepG2 cells - 16 hour (AID 1224876); further: nearly all actives have a fitted effect of over 45% in size; further: potency means the concentration at half of the fitted maximal effect
Summary of the method: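 Using 1536-well format, dye-containing HepG2 suspension was seeded, allowed 5 h at 37 C/5% CO2, dosed by pintool with compounds, positive and negative controls, and imaged for fluorescence across 40 h.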

[15] = A CellTox Green Cytotoxicity Assay to monitor cytotoxicity in HEK293 cells - 40 hour (AID 1224871); further: nearly all actives have a fitted effect of over 45% in size
Summary of the method: as §2

[16] = qHTS RealTime-Glo MT Cell Viability Assay in HEK293 cells - 16 hour (AID 1224872)
Summary of the method: as §1

[17] = qHTS assay to identify small molecule antagonists of the estrogen related receptor (ERR) signaling pathway from Tox21 library (AID 1224848); further: nearly all actives have a fitted effect of over 50% in size
Summary of the method: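 ERR reporter cell line (from NTP) seeded 2,000 cells/well, rested 6 h at 37 C/5% CO2, then pin-dosed with compounds in DMSO. After 18 h at 37 C, ONE-Glo added; luminescence read after 30 min at room temperature.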

[18] = qHTS assay to identify small molecule agonists of the estrogen related receptor (ERR) signaling pathway from Tox21 library (AID 1224849; calls by dose curve; further: nearly all actives have a fitted effect of over 15% in size); settings: ERR reporter cell line, ONE-Glo luciferase, 18 h; at 92.4 µM (top of the series) unless noted
Summary of the method: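 Screening used an NTP-provided ERR luciferase cell line. Compounds in DMSO were added 6 h after seeding and left 18 h at 37 C before a 30 min ONE-Glo step and luminescence reading.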
On the % scale 0 is the no-effect control and ±100 the full control effect.

Thyrotropin receptor (Homo sapiens), sequence (P16473 whole entry, looked up): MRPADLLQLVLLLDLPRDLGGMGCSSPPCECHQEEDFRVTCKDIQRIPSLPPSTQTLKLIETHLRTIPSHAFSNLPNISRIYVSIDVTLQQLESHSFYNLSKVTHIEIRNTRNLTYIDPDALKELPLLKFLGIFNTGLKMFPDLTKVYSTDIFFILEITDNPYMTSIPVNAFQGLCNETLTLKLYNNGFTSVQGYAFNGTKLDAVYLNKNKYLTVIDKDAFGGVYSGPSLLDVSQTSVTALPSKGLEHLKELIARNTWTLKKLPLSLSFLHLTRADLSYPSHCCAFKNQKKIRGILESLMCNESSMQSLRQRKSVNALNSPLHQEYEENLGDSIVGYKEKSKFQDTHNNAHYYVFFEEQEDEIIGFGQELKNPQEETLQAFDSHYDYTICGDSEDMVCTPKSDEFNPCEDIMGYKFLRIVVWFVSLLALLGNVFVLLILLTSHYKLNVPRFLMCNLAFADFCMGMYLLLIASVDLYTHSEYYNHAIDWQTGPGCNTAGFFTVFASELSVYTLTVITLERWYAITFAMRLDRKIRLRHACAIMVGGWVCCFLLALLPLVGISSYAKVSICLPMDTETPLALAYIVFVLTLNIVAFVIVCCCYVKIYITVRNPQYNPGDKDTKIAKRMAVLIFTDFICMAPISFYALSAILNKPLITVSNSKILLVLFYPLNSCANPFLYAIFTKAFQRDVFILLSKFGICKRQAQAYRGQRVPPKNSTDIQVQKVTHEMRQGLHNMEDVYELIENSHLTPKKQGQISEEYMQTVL

CCOc1ccccc1OCC1CNCCO1 (stereo not given)
inactive: outcome [1] | outcome [2] | outcome [3] | outcome [4] | outcome [5] | outcome [6] | outcome [7] | Potency [8] | Potency [9] | outcome [10] | outcome [11] | max response [12] 2.19% | Potency [13] | Potency [14]

Cc1ccc(N)cc1S(=O)(=O)O
inactive: outcome [1] | outcome [2] | outcome [3] | outcome [4] | outcome [5] | outcome [6] | outcome [7] | Potency [8] | Potency [9] | outcome [10] | Potency [15] | outcome [11] | max response [12] 7.16% | Potency [13] | Potency [14]

CCCCCCCCCOC(=O)CCCCC(=O)OCCCCCCC
inactive: outcome [1] | outcome [2] | outcome [3] | outcome [4] | outcome [5] | outcome [6] | outcome [7] | Potency [8] | outcome [10] | outcome [11] | max response [12] 0.901%
active: Potency [9] 43.6 µM | Potency [13] 24.5 µM | Potency [14] 24.5 µM

CC(S)C(C)S (stereo not given)
inactive: outcome [1] | outcome [2] | outcome [3] | outcome [4] | outcome [5] | outcome [6] | outcome [7] | Potency [8] | Potency [9] | Potency [15] | Potency [16] | outcome [11] | max response [12] 7.38% | Potency [13] | Potency [14]

O=C1NC(c2ccccc2)(c2ccccc2)C(=O)N1COP(=O)(O)O
inactive: outcome [1] | outcome [2] | outcome [3] | outcome [4] | outcome [5] | outcome [6] | outcome [7] | Potency [8] | Potency [9] | Potency [15] | Potency [16] | outcome [11] | max response [12] -5.37% | Potency [13] | Potency [14]

CC1OCCC1=O (stereo not given)
inactive: outcome [1] | outcome [2] | outcome [3] | outcome [4] | outcome [5] | outcome [6] | outcome [7] | Potency [8] | Potency [9] | Potency [15] | Potency [16] | outcome [11] | max response [12] 3.12% | Potency [13] | Potency [14]

CC(=O)CC(=O)OC(C)(C)C
inactive: outcome [1] | outcome [2] | outcome [3] | outcome [4] | outcome [5] | outcome [6] | Potency [8] | Potency [9] | outcome [10] | Potency [16] | outcome [11] | max response [12] 1.26% | Potency [13] | Potency [14]

CO/N=C(/C(=O)N[C@@H]1C(=O)N2C(C(=O)[O-])=C(C[n+]3ccn4ncccc43)CS[C@H]12)c1nsc(N)n1
inactive: outcome [1] | outcome [2] | outcome [3] | outcome [4] | outcome [5] | outcome [6] | Potency [8] | Potency [9] | outcome [10] | Potency [15] | outcome [11] | max response [12] 6.83% | Potency [14]

CN(C)CCN(C)CCO
inactive: outcome [1] | outcome [2] | outcome [3] | outcome [4] | outcome [5] | outcome [7] | Potency [8] | Potency [9] | outcome [10] | Potency [15] | Potency [16] | outcome [11] | max response [12] 5.64% | Potency [13] | Potency [14]

COP(=O)(O)OP(=O)(O)OC
inactive: outcome [1] | outcome [2] | outcome [3] | outcome [4] | outcome [5] | outcome [6] | Potency [8] | Potency [9] | outcome [10] | Potency [15] | Potency [16] | outcome [11] | max response [12] 5.3% | Potency [13] | Potency [14]

Fc1ccccc1
inactive: outcome [1] | outcome [2] | outcome [3] | outcome [5] | outcome [6] | Potency [17] | activity change, positive = activation [18] 8.1% | outcome [7] | Potency [8] | Potency [9] | Potency [15] | Potency [16] | outcome [11] | max response [12] 13.3% | Potency [13] | Potency [14]

N[C@@H](CSCCCO)C(=O)O
inactive: viability change, negative = cytotoxic [1] -0.0206% [at 19 µM] | activation [2] 0.239% [at 19 µM] | activity change, negative = cytotoxicity [3] 0.058% [at 15.8 µM] | activation (H2AX phosphorylation) [4] 1.1% [at 31.6 µM] | activation [5] -1.56% [at 15.8 µM] | activity change, negative = cytotoxicity [6] -1.29% [at 31.6 µM] | activity change, negative = cytotoxic [8] 3.39% [at 15.8 µM] | cytotoxicity [9] -3.9% [at 15.8 µM] | activity change, negative = cytotoxic [10] 1.41% [at 15.8 µM] | activity change, negative = cytotoxicity [16] 2.66% [at 15.8 µM] | viability change, negative = cytotoxic [11] 1.95% [at 15.8 µM] | max response [12] 2.4% | activity change [13] 1.71% [at 15.8 µM, hits give high values] | cytotoxicity increase [14] -15.5% [at 15.8 µM]

Cc1cc(-c2ccccc2)nnc1NCCN1CCOCC1
inactive: outcome [1] | outcome [2] | outcome [3] | outcome [4] | outcome [6] | outcome [7] | Potency [8] | Potency [9] | outcome [10] | Potency [16] | outcome [11] | max response [12] -1.81% | Potency [13] | Potency [14]

CC(C)CO
inactive: outcome [1] | outcome [2] | outcome [3] | outcome [4] | outcome [5] | outcome [6] | Potency [8] | Potency [9] | outcome [10] | outcome [11] | max response [12] -4.29% | Potency [14]

CCC(=O)Oc1ccc2c(c1)CC[C@@H]1[C@@H]2CC[C@@]2(C)[C@H]1C[C@@H](OC(=O)CC)[C@@H]2OC(=O)CC
inactive: outcome [1] | outcome [2] | outcome [3] | outcome [5] | outcome [6] | outcome [7] | Potency [8] | Potency [9] | outcome [10] | Potency [15] | Potency [16] | outcome [11] | max response [12] -0.818% | Potency [13]
